The source of these data is PubChem BioAssay (NCI).

This is part of a sample that, as a whole, favours compounds with a hit. Of some 83,000 tested, about 20% had one in any assay.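 96-well plates, one dose, 48 hours. Percent growth reported; active if below 10.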 Unmarked numbers belong to inactive results. The source made the active and inactive calls.

Some test systems named below: NCI-H23 lung; NCI-H226 lung; NCI-H322M lung; HOP-62 NSCLC; NCI-H460 lung; HOP-92 NSCLC; NCI-H522 lung; A549/ATCC NSCLC; 786-0 renal; COLO 205 colon; DU-145 prostate; K-562 leukemia; MALME-3M melanoma; MDA-MB-231 breast; SF-268 CNS; SF-295 CNS; SF-539 CNS; M14 melanoma.
Holding throughout (assay): NCI-60 one-dose screen, 48 h (100 = growth as untreated, 0 = no growth, -100 = all killed)
Holding throughout (settings): 10 µM unless noted

In the case of `Cc1cc(Cl)ccc1OC(C)C(=O)Nc1nnc(C2CC2)s1` (stereo unspecified), the growth in the experiment with NCI-H23 lung is 76.7%; in the experiment on NCI-H226 lung it was 98.5%; in the experiment with NCI-H322M lung it was 124%; in the experiment on HOP-62 NSCLC, 94.7%; in the experiment on NCI-H460 lung, 114%; with HOP-92 NSCLC, 81.3%. Also, the growth was 94.6% with NCI-H522 lung; 86.3% in the experiment with A549/ATCC NSCLC; 92.7% in the experiment on 786-0 renal; 105% in the experiment on COLO 205 colon; 102% in the experiment on DU-145 prostate; 120% in the experiment on K-562 leukemia. The growth with MALME-3M melanoma is 119%; with MDA-MB-231 breast, 95.1%; in the experiment on SF-268 CNS, 111%; with SF-295 CNS, 89%; in the experiment with SF-539 CNS it was 101%; in the experiment on M14 melanoma, 113%.
On to `CC(C)(C)c1cc(-c2nc3ccc(N4CCN(CCO)CC4)cc3[nH]2)cc(C(C)(C)C)c1O`, for which the growth in the experiment on NCI-H23 lung is 96.3%; in the experiment with NCI-H226 lung it was 99%; in the experiment with NCI-H322M lung, 82.3%; in the experiment with HOP-62 NSCLC, 72.6%; with NCI-H460 lung it was 4.48% (active); in the experiment on HOP-92 NSCLC, 45.2%. The growth was 74% with NCI-H522 lung; 43.1% with A549/ATCC NSCLC; 52% with 786-0 renal; -57.2% (active) in the experiment with COLO 205 colon; 70.5% in the experiment on DU-145 prostate; -24.2% (active) with K-562 leukemia. The growth is -26.4% (active) in the experiment with MALME-3M melanoma; 39.2% with MDA-MB-231 breast; 68.3% in the experiment with SF-268 CNS; 98.2% in the experiment with SF-295 CNS; 55.3% in the experiment with SF-539 CNS; -40.5% (active) in the experiment with M14 melanoma.
`CC(C)(C)c1cn2cccc(C(=O)N3CCN(CC(=O)Nc4ccc(Cl)cc4C(=O)c4ccccc4Cl)CC3)c2n1`: the growth is 60.6% with NCI-H23 lung; 71.6% in the experiment with NCI-H226 lung; 94.6% in the experiment on NCI-H322M lung; 84.7% in the experiment with HOP-62 NSCLC; 49.8% in the experiment with NCI-H460 lung; -30% (active) in the experiment with HOP-92 NSCLC. Besides, the growth was 54.9% in the experiment on NCI-H522 lung; 27.6% in the experiment on A549/ATCC NSCLC; 55.3% in the experiment on 786-0 renal; 54.2% in the experiment with COLO 205 colon; 73.3% in the experiment on DU-145 prostate; 33.5% with K-562 leukemia. The growth with MALME-3M melanoma is 86.4%; in the experiment with MDA-MB-231 breast it was 73.5%; in the experiment with SF-268 CNS, 85.8%; with SF-295 CNS it was -5.34% (active); in the experiment on SF-539 CNS, 51.4%; with M14 melanoma, 48.5%.
Take `COc1cc2oc(-c3cccc(NC(=O)Nc4ccc5c(c4)OCO5)c3)cc(=O)c2c(OC)c1OC`: the growth in the experiment with NCI-H23 lung was 64.5%; with NCI-H226 lung it was 87.6%; with NCI-H322M lung, 79.4%; in the experiment on HOP-62 NSCLC, 63.2%; in the experiment on NCI-H460 lung, 37.7%; in the experiment on HOP-92 NSCLC it was 17.2%. The growth with NCI-H522 lung is 41.5%; in the experiment on A549/ATCC NSCLC, 61%; in the experiment with 786-0 renal, 65.1%; in the experiment on COLO 205 colon, 75.8%; in the experiment on DU-145 prostate, 65.4%; with K-562 leukemia, 41.9%. Further, the growth is 75.7% in the experiment with MALME-3M melanoma; 61.3% with MDA-MB-231 breast; 75.6% with SF-268 CNS; 60% in the experiment with SF-295 CNS; 81.8% in the experiment on SF-539 CNS; -9.91% (active) with M14 melanoma.
In the case of `CCN1C(=O)N(CC)C2C1NN=c1s/c(=C3\C(=O)N(C4CCCC4)c4ccccc43)c(=O)n12` (stereo unspecified), the growth with NCI-H23 lung was 20.1%; in the experiment on NCI-H226 lung it was 99.8%; in the experiment on NCI-H322M lung, 53%; in the experiment on HOP-62 NSCLC, 8.41% (active); with NCI-H460 lung, -1.48% (active); in the experiment with HOP-92 NSCLC, 28.1%. Moreover, the growth is -5.34% (active) in the experiment on NCI-H522 lung; 25.3% in the experiment with A549/ATCC NSCLC; 14.1% with 786-0 renal; -29.2% (active) in the experiment on COLO 205 colon; 7.65% (active) with DU-145 prostate; 4.67% (active) in the experiment on K-562 leukemia. In addition, the growth was 57.4% with MALME-3M melanoma; 19.7% in the experiment with MDA-MB-231 breast; 43.4% in the experiment on SF-268 CNS; -6.11% (active) in the experiment on SF-295 CNS; -39.3% (active) with SF-539 CNS; 2.66% (active) in the experiment on M14 melanoma.
Turning to `CSc1ccccc1C#C/C=C\C#Cc1ccccc1N1CCCCC1=O`, the growth in the experiment with NCI-H23 lung is 103%; with NCI-H226 lung, 91.2%; in the experiment with NCI-H322M lung, 110%; with HOP-62 NSCLC, 88.2%; in the experiment on NCI-H460 lung, 93.3%; in the experiment with HOP-92 NSCLC, 63.8%. In addition, the growth in the experiment on NCI-H522 lung was 99.7%; with A549/ATCC NSCLC it was 48.6%; with 786-0 renal, 106%; in the experiment on COLO 205 colon, 108%; in the experiment with DU-145 prostate, 107%; with K-562 leukemia, 143%. For the same compound, the growth in the experiment on MALME-3M melanoma is 89.2%; in the experiment on MDA-MB-231 breast it was 90.8%; in the experiment with SF-268 CNS, 101%; in the experiment with SF-295 CNS, 111%; in the experiment on SF-539 CNS, 93.4%; in the experiment with M14 melanoma, 104%.
Regarding `CCn1cc(C2NC(=O)c3cc(F)ccc3N2)c2cccc(Cl)c21` (stereo unspecified), the growth was 30.8% in the experiment with NCI-H23 lung; 49.5% in the experiment with NCI-H226 lung; 45.5% in the experiment with NCI-H322M lung; 28.5% in the experiment on HOP-62 NSCLC; 6.22% (active) with NCI-H460 lung; 72% in the experiment with HOP-92 NSCLC. The growth was -22.1% (active) with NCI-H522 lung; 3.82% (active) with A549/ATCC NSCLC; 42.3% with 786-0 renal; -11.5% (active) in the experiment with COLO 205 colon; 11.6% in the experiment on DU-145 prostate; 5.32% (active) in the experiment on K-562 leukemia. The growth with MALME-3M melanoma was 53.7%; with MDA-MB-231 breast it was 19%; in the experiment on SF-268 CNS it was 41.2%; with SF-295 CNS it was 10.4%; in the experiment with SF-539 CNS, -26.6% (active); with M14 melanoma, 1.23% (active).
